Most compounds without a hit are left out; they make up all but 1.1% or so of the library.
PrPC TRFRET: inhibitors of human cell surface prion protein PrPC; P04156; TR-FRET read-out; inhibition, % at 13.8 µM; 0.43% of 370,000 active; AID 720596; in the data active = inhibition above about 24%; also: 0% = median of the test wells and 100% = reference compound wells
MazEF act: increases E. coli MazEF RNase cleavage of RNA. FAM/BHQ RNA-DNA oligo cleavage fluorescence, 5 h. activation, % at 20 µM. 0.32% of 350,000 active. AID 504720; in the data active = activation above about 50%
Target sequence (P0AE70 whole entry, looked up): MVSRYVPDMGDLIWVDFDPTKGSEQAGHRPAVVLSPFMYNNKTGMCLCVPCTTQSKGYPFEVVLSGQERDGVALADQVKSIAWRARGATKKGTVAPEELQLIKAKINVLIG
BJeLR viability: kills HRASV12-expressing BJeLR cells; inhibition, % (concentration not given with the values); BJeLR (HRASV12) viability, CellTiter-Glo ATP luminescence, 48 h; 0.17% of 300,000 active; AID 1554; in the data active = inhibition above about 50%
PrP 5UTR inh: inhibition of PrP 5' UTR reporter expression; cell-based PrP 5' UTR mRNA reporter, plate reader; inhibition, % (test concentration not listed); 0.35% of 340,000 active; in the data active = inhibition above about 52%; also: 0 = median of the neutral control wells
* hit, by the source's call.

O=[N+]([O-])c1ccc(N=Nc2c(Cl)cc(O)cc2Cl)cc1 was read as PrPC TRFRET -25, MazEF act 3 and BJeLR viability 102*.
CCCN=C1N/C(=C\c2ccco2)C(=O)N1c1ccccc1 was read as PrPC TRFRET -1, MazEF act 52*, BJeLR viability -3 and PrP 5UTR inh -77.
CC(=O)c1sc2nc(-c3cccs3)cc(C(F)(F)F)c2c1N was read as PrPC TRFRET -9, MazEF act 242*, BJeLR viability 2 and PrP 5UTR inh -14.
`Cc1cc(NC(=O)CSc2nc(-c3ccccc3Cl)nc3c2c(=O)n(C)c(=O)n3C)no1` gave PrPC TRFRET -4, MazEF act 112*, BJeLR viability -20 and PrP 5UTR inh -11.
For COc1ccc(-c2cc(C(F)(F)F)c3c(N)c(C(=O)NCCSC)sc3n2)cc1 the results were PrPC TRFRET -4, MazEF act 618*, BJeLR viability -6 and PrP 5UTR inh -15.
For O=C(CCCN1C(=O)/C(=C/c2cccc(Br)c2)SC1=S)NCCCN1CCOCC1 the results were PrPC TRFRET 6, MazEF act 4, BJeLR viability 77* and PrP 5UTR inh -7.
For Cc1nnc(SCC(=O)Nc2ccc(C(N)=O)cc2)n1-c1ccccc1 the results were PrPC TRFRET 0, MazEF act -4, BJeLR viability -3 and PrP 5UTR inh -21.
`COc1cc(C2C(C#N)=C(N)Oc3cc(N(C)C)ccc32)cc2c1OCO2` (stereo not drawn) gave PrPC TRFRET 5, MazEF act 64*, BJeLR viability 46 and PrP 5UTR inh -2.
Screening COc1cc(NC2c3ccccc3C(=O)N2Cc2ccccc2Cl)cc(OC)c1 (stereo not drawn) returned PrPC TRFRET 10, MazEF act -8, BJeLR viability -1 and PrP 5UTR inh -6.
O=C(NCc1ccccc1)[C@H]1CCCN1C(=O)[C@H]1CCCN1C(=O)c1ccc(F)cc1 was read as PrPC TRFRET 0.
Screening COc1cccc(OC)c1C(=O)Nc1ccc(NC(=O)c2ccco2)cc1 returned PrPC TRFRET -4, MazEF act 10, BJeLR viability 1 and PrP 5UTR inh -31.
`COc1cccc(NS(=O)(=O)c2ccc3c(c2)CCN3C(C)=O)c1` gave PrPC TRFRET 16, MazEF act 4, BJeLR viability 7 and PrP 5UTR inh -31.
For O=C(CSc1nc(-c2ccccc2)nc2ccccc12)Nc1nccs1 the results were PrPC TRFRET 3, MazEF act 136*, BJeLR viability -17 and PrP 5UTR inh -18.
`O=c1c2ccccc2oc2cc(NCCCN3CCOCC3)ccc12` gave PrPC TRFRET 1, MazEF act 3, BJeLR viability -13 and PrP 5UTR inh -47.
For CC[C@]12c3[nH]c4ccc(OC)cc4c3CCN1C(=O)C(CC(=O)NCCCOC)C[C@@H]2C(=O)N1CCN(C(=O)C2CC2)CC1 (stereo partly drawn) the results were PrPC TRFRET 0, MazEF act 75* and PrP 5UTR inh -8.
O=C(NCCc1cn2ccccc2n1)c1cc(COc2c(F)cccc2F)on1 was read as PrPC TRFRET -2, MazEF act 24, BJeLR viability -2 and PrP 5UTR inh -14.
For c1ccc2nc(-c3ccncc3)ccc2c1 the results were PrPC TRFRET -7, MazEF act -4, BJeLR viability -4 and PrP 5UTR inh -45.
For O=c1[nH]nc(CNc2ccc(O)cc2)c2ccccc12 the results were PrPC TRFRET -7, MazEF act 444*, BJeLR viability 2 and PrP 5UTR inh 7.
COc1ccc2c(C)nc(Nc3nc(-c4ccccc4)cc(=O)[nH]3)nc2c1 was read as PrPC TRFRET -2, MazEF act -69, BJeLR viability 58* and PrP 5UTR inh 18.
`CCCCCCN1CCN(C2CN(Cc3cn(Cc4ccc(C(F)(F)F)cc4)nn3)S(=O)(=O)C2)CC1` (stereo not drawn) gave PrPC TRFRET 10.
Screening COC(=O)C1=C(c2ccc3ccccc3c2)C[C@@H]2CC[C@H]1N2C returned PrPC TRFRET -3, MazEF act 1 and PrP 5UTR inh -3.
For COC(=O)CSc1nc2ccc(C)cc2cc1C#N the results were PrPC TRFRET 4, MazEF act 901*, BJeLR viability -3 and PrP 5UTR inh -46.
Cc1ccc(/C=N/NC(=O)c2n[nH]c3c2CCCC3)cc1 was read as PrPC TRFRET 8, MazEF act 10 and BJeLR viability 60*.
Screening Nc1c(C(=O)C2CC2)sc2nc(-c3ccccc3)cc(C(F)(F)F)c12 returned PrPC TRFRET -1, MazEF act active, BJeLR viability -4 and PrP 5UTR inh 41.
Screening Cc1c(C(=O)N2CCc3ccccc32)oc2ccccc12 returned PrPC TRFRET 2, MazEF act -8, BJeLR viability -6 and PrP 5UTR inh -122.
CCS(=O)(=O)N1N=C(c2cccc(NS(C)(=O)=O)c2)CC1c1ccc(C)cc1 (stereo not drawn) was read as PrPC TRFRET 0, MazEF act 67*, BJeLR viability -6 and PrP 5UTR inh -1.
For COc1ccccc1-n1cnc2cc(NCc3cccs3)ccc21 the results were PrPC TRFRET 24, MazEF act -2, BJeLR viability 60* and PrP 5UTR inh -11.
N#CC(C#N)=C(N)/C(C#N)=C/c1cc(O)c(O)c(O)c1 was read as PrPC TRFRET 61*, MazEF act -43 and PrP 5UTR inh -13.
C=CCN1C(=O)[C@H](CC(=O)N2CCOCC2)[C@@]2(C(=O)OCC)CCCC=C12 was read as PrPC TRFRET -7.
For CCCCOc1ccc(Br)cc1/C(C)=N/NC1=NCCN1 the results were PrPC TRFRET 17, MazEF act 14, BJeLR viability 52* and PrP 5UTR inh -40.
O=C(NC1CCCC1)C1CSCCS(=O)(=O)N1Cc1ccc(F)cc1 (stereo not drawn) was read as PrPC TRFRET -6.
`CN1CCN(c2ccc3c(c2)Oc2ccccc2CN(Cc2cn(Cc4ccccc4C(F)(F)F)nn2)S3(=O)=O)CC1` gave PrPC TRFRET -17.
Cc1ccccc1OCC(O)CNC1CCC(NCC(O)COc2ccccc2C)CC1 (stereo not drawn) was read as PrPC TRFRET -1, MazEF act 22, BJeLR viability 89* and PrP 5UTR inh 7.
`CC1(C)Cc2ccccc2-c2nnc(SCC(=O)Nc3ccc4c(c3)OCO4)n21` gave PrPC TRFRET 26*, MazEF act -4, BJeLR viability 5 and PrP 5UTR inh -24.
Screening CCOC(=O)Cn1c(=O)c(-c2ccccc2NCc2ccccc2)nc2ccccc21 returned PrPC TRFRET -2, MazEF act 61*, BJeLR viability -8 and PrP 5UTR inh -9.
Screening Cc1cccc(NC(=O)c2ccc(NCC3CCCO3)c([N+](=O)[O-])c2)c1 (stereo not drawn) returned PrPC TRFRET -10, MazEF act 121*, BJeLR viability 6 and PrP 5UTR inh -17.
Screening CCCc1sc(N/N=C/c2ccccn2)nc1-c1ccc(F)cc1 returned MazEF act -20, BJeLR viability 61* and PrP 5UTR inh 20.
`CCCCCCCCN1C(=O)[C@@H](CC(=O)NCCc2ccccc2OC)C[C@@]2(C(=O)OC)C1=C[C@H](C(C)(C)C)O[C@@H]2C` gave PrPC TRFRET -4.
`C[C@H]1COc2cc(NCCCN3CCOCC3)ccc2S(=O)(=O)N1` gave PrPC TRFRET 0.
`Cc1nc2ccccc2c(=O)n1/N=C/c1c(O)ccc2ccccc12` gave PrPC TRFRET 1, MazEF act 12, BJeLR viability 0 and PrP 5UTR inh -12.

Screens deposited in PubChem by several laboratories.
